Results from PubChem BioAssay AID1159580 (chemical genetic matrix, 2015).
About 2,000 (36%) of roughly 5,500 compounds were called active. Not shown: some 18% with an inconclusive outcome. Rule as the data show it: active = normalized growth mostly below about 0.91 (no sharp cut-off); inconclusive = no clear call, values can overlap the other calls; inactive = mostly above about 0.92. The list shows a part of the results.

Experiment: chemical genetic growth profiling, strain panel (AID 1159580);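 also: tested at 20 µM; growth read once vehicle control cultures reached saturation at 30 °C; 1 = growth at the plate median or of vehicle wells; lower values mean less growth of the strain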
Conditions: growth OD

Measured: normalized growth

COc1cc(-c2coc3cc(O[C@@H]4O[C@H](CO)[C@@H](O)[C@H](O)[C@H]4O)c(OC)c(O)c3c2=O)cc(O)c1OC
inactive: S. cerevisiae deletion strains, locus YJR066W, strain TOR1, stronger effect = lower value 0.988 | S. cerevisiae deletion strains, locus YKL009W, strain mrt4, stronger effect = lower value 1.02 | S. cerevisiae deletion strains, locus YKL068W, stronger effect = lower value 0.995 | S. cerevisiae deletion strains, locus YKL085W, strain MDH1 (second series), stronger effect = lower value 0.997 | S. cerevisiae deletion strains, locus YKL085W, strain MDH1, stronger effect = lower value 0.997 | S. cerevisiae deletion strains, locus YKL160W, strain elf1, stronger effect = lower value 0.993 | S. cerevisiae deletion strains, locus YKR001C, strain vps1, stronger effect = lower value 1.01 | S. cerevisiae deletion strains, locus YKR026C, strain gcn3, stronger effect = lower value 0.997 | S. cerevisiae deletion strains, locus YKR091W, strain srl3, stronger effect = lower value 1 | S. cerevisiae deletion strains, locus YLL001W, strain dnm1, stronger effect = lower value 0.965 | S. cerevisiae deletion strains, locus YLL026W, stronger effect = lower value 0.995 | S. cerevisiae deletion strains, locus YLL041C, strain sdh2, stronger effect = lower value 1 | S. cerevisiae deletion strains, locus YLR027C, strain aat2, stronger effect = lower value 0.997 | S. cerevisiae deletion strains, locus YLR039C, strain RIC1, stronger effect = lower value 1.02 | S. cerevisiae deletion strains, locus YLR058C, strain SHM2, stronger effect = lower value 1.01 | S. cerevisiae deletion strains, locus YLR102C, strain apc9, stronger effect = lower value 0.994 | S. cerevisiae deletion strains, locus YLR113W, strain HOG1, stronger effect = lower value 0.975 | S. cerevisiae deletion strains, locus YLR221C, strain rsa3, stronger effect = lower value 0.993 | S. cerevisiae deletion strains, locus YLR258W, strain gsy2, stronger effect = lower value 0.984 | S. cerevisiae deletion strains, locus YLR262C, strain YPT6 (second series), stronger effect = lower value 1 | S. cerevisiae deletion strains, locus YLR262C, strain YPT6, stronger effect = lower value 1 | S. cerevisiae deletion strains, locus YLR268W, strain sec22, stronger effect = lower value 1.03 | S. cerevisiae deletion strains, locus YLR320W, strain mms22, stronger effect = lower value 0.986 | S. cerevisiae deletion strains, locus YLR330W, strain CHS5, stronger effect = lower value 1.01 | S. cerevisiae deletion strains, locus YLR342W, strain FKS1 (second series), stronger effect = lower value 1.05 | S. cerevisiae deletion strains, locus YLR342W, strain FKS1, stronger effect = lower value 0.994 | S. cerevisiae deletion strains, locus YLR357W, strain rsc2, stronger effect = lower value 0.956 | S. cerevisiae deletion strains, locus YLR370C, strain arc18, stronger effect = lower value 1 | S. cerevisiae deletion strains, locus YLR371W, strain rom2, stronger effect = lower value 1.01 | S. cerevisiae deletion strains, locus YLR384C, strain iki3, stronger effect = lower value 0.988 | S. cerevisiae deletion strains, locus YLR418C, strain cdc73, stronger effect = lower value 1.02 | S. cerevisiae deletion strains, locus YML016C, strain PPZ1, stronger effect = lower value 0.981 | S. cerevisiae deletion strains, locus YML032C, strain rad52, stronger effect = lower value 1.01 | S. cerevisiae deletion strains, locus YML120C, strain ndi1, stronger effect = lower value 0.99 | S. cerevisiae deletion strains, locus YML124C, strain tub3, stronger effect = lower value 0.99 | S. cerevisiae deletion strains, locus YMR058W, strain fet3, stronger effect = lower value 0.998 | S. cerevisiae deletion strains, locus YMR078C, strain ctf18, stronger effect = lower value 0.981 | S. cerevisiae deletion strains, locus YMR125W, strain sto1, stronger effect = lower value 0.99 | S. cerevisiae deletion strains, locus YMR129W, stronger effect = lower value 0.996 | S. cerevisiae deletion strains, locus YMR205C, strain PFK2, stronger effect = lower value 0.981 | S. cerevisiae deletion strains, locus YMR223W, strain ubp8, stronger effect = lower value 1 | S. cerevisiae deletion strains, locus YMR231W, strain pep5, stronger effect = lower value 0.997 | S. cerevisiae deletion strains, locus YMR307W, strain GAS1, stronger effect = lower value 1.04 | S. cerevisiae deletion strains, locus YNL067W, strain RPL9B, stronger effect = lower value 0.994 | S. cerevisiae deletion strains, locus YNL071W, strain lat1, stronger effect = lower value 1.01 | S. cerevisiae deletion strains, locus YNL128W, strain TEP1, stronger effect = lower value 1.01 | S. cerevisiae deletion strains, locus YNL183C, strain NPR1, stronger effect = lower value 0.962 | S. cerevisiae deletion strains, locus YNL209W, strain ssb2, stronger effect = lower value 0.989 | S. cerevisiae deletion strains, locus YNL233W, strain BNI4, stronger effect = lower value 1 | S. cerevisiae deletion strains, locus YNL248C, strain rpa49, stronger effect = lower value 0.988 | S. cerevisiae deletion strains, locus YNL250W, strain rad50, stronger effect = lower value 0.964 | S. cerevisiae deletion strains, locus YNL271C, strain bni1, stronger effect = lower value 0.978 | S. cerevisiae deletion strains, locus YNL298W, strain CLA4, stronger effect = lower value 0.989 | S. cerevisiae deletion strains, locus YNL307C, strain MCK1, stronger effect = lower value 0.99 | S. cerevisiae deletion strains, locus YNL322C, strain KRE1 (second series), stronger effect = lower value 0.977 | S. cerevisiae deletion strains, locus YNR049C, strain mso1, stronger effect = lower value 1.01 | S. cerevisiae deletion strains, locus YNR052C, strain pop2, stronger effect = lower value 0.964 | S. cerevisiae deletion strains, locus YOL012C, strain htz1 0.807 | S. cerevisiae deletion strains, locus YOL147C, strain pex11, stronger effect = lower value 1.01 | S. cerevisiae deletion strains, locus YOR001W, strain rrp6, stronger effect = lower value 0.948 | S. cerevisiae deletion strains, locus YOR061W, strain CKA2, stronger effect = lower value 0.999 | S. cerevisiae deletion strains, locus YOR069W, strain VPS5, stronger effect = lower value 0.986 | S. cerevisiae deletion strains, locus YOR070C, strain gyp1, stronger effect = lower value 1.01 | S. cerevisiae deletion strains, locus YOR080W, strain dia2, stronger effect = lower value 0.988 | S. cerevisiae deletion strains, locus YOR083W, strain WHI5, stronger effect = lower value 1.02 | S. cerevisiae deletion strains, locus YOR106W, strain vam3, stronger effect = lower value 0.98 | S. cerevisiae deletion strains, locus YOR136W, strain idh2, stronger effect = lower value 0.992 | S. cerevisiae deletion strains, locus YOR144C, strain elg1, stronger effect = lower value 0.996 | S. cerevisiae deletion strains, locus YOR184W, strain ser1, stronger effect = lower value 1.05 | S. cerevisiae deletion strains, locus YOR231W, strain MKK1, stronger effect = lower value 1.05 | S. cerevisiae deletion strains, locus YOR265W, strain rbl2, stronger effect = lower value 1.01 | S. cerevisiae deletion strains, locus YOR270C, strain vph1, stronger effect = lower value 1.02 | S. cerevisiae deletion strains, locus YOR290C, strain snf2, stronger effect = lower value 1 | S. cerevisiae deletion strains, locus YOR316C, strain cot1, stronger effect = lower value 0.985 | S. cerevisiae deletion strains, locus YPL051W, strain arl3, stronger effect = lower value 0.961 | S. cerevisiae deletion strains, locus YPL055C, strain LGE1, stronger effect = lower value 1.05 | S. cerevisiae deletion strains, locus YPL078C, strain atp4, stronger effect = lower value 0.993 | S. cerevisiae deletion strains, locus YPL106C, strain sse1, stronger effect = lower value 0.962 | S. cerevisiae deletion strains, locus YPL240C, strain hsp82, stronger effect = lower value 1 | S. cerevisiae deletion strains, locus YPL256C, strain CLN2, stronger effect = lower value 1.02 | S. cerevisiae deletion strains, locus YPR119W, strain clb2, stronger effect = lower value 0.982 | S. cerevisiae deletion strains, locus YPR141C, strain kar3, stronger effect = lower value 0.977 | S. cerevisiae deletion strains, locus YPR163C, strain tif3, stronger effect = lower value 0.986 | S. cerevisiae deletion strains, locus YPR167C, strain met16, stronger effect = lower value 0.993 | S. cerevisiae deletion strains, strain wtn01, stronger effect = lower value 1.01 | S. cerevisiae strains, strain wild type, stronger effect = lower value 1.01
